Data reported in PubChem BioAssay AID1224852 (National Center for Advancing Translational Sciences (NCATS), 2016).
Results filed as inconclusive are left out. Activity calls are given as the source filed them. Calls come from the whole dose curve; as a rule, active = well fitted curve in the direction sought with a large enough effect (not every such curve was filed as active); inconclusive = small, poorly fitted or top-dose-only effect, or effect the other way, or another doubt; inactive = no such curve, though single readings can be large or run the other way.

Assay: Cell viability assay for measurement of the protective activity of small molecules against cell death caused by Zika virus infection in human neural progenitor cells (hNPCs)
Details: hNPC ZIKV-induced death protection, ATP luminescence, 72 h; series mostly up to 46.1 µM
From the text: National Center for Advancing Translational Sciences [NCATS] Johns Hopkins University School of Medicine Florida State University Assay Overview: Zika virus infection causes cell death in certain cell types including human neural progenitor cells (hNPCs), astrocytes, and astrocytoma cell line (SNB-19). This cell viability assay measures the ATP content (level) in human neural progenitor cells (hNPCs) using a luminescence readout that is proportional to viable cell numbers. Decrease in the luminescence signal after Zika virus infection indicates the cell death caused by Zika virus. Small molecule inhibitors […] the decreased luminescence signal after Zika virus infection, indicating the protective effect of that small molecule on the cell death caused by Zika virus infection. This observed protective effect of small molecules against Zika virus induced cell death may result from inhibition of virus replication or cellular response to the virus infection.
Assay Protocol Summary: The medium for hNPCs consists of DMEM/F12, N2 supplement (ThermoFisher, Cat.# 17502048), NEAA (ThermoFisher, Cat. # 11140050), 2 ug/ml heparin, 2 uM cyclopamine, and B27 (ThermoFisher, Cat. # 17504044). The ATP content assay kit (PerkinElmer, Cat.# 6016731) was used to determine cell viability. The reagent was reconstituted and prepared as described by the manufacturer. Cells were seeded in 384- or 1536-well assay plates and cultured at 37 C with 5% CO2 for 16 to 20 hours. The typical cell seeding density in the 1536-well plate assay is 350 cells/well in 3 ul medium for hNPCs in the tissue cultured treated/PDL coated plates. Compounds were added to cells and incubated for one hour before addition of ZIKV solution to cells (2 FFU/cell). After incubation at 37 C with 5% CO2 for 72 hours, the reagent mixture of the ATP content assay kit was added to each well, followed by incubation at room temperature for 10 minutes. The luminescence intensity of the assay plates was measured using a ViewLux plate reader (PerkinElmer). […] The percentage inhibitions of the decreased cell viability by small molecule inhibitors were then calculated.

Structure (SMILES)	outcome
COc1cccc2c1C(=O)c1c(O)c3c(c(O)c1C2=O)C[C@@](O)(C(=O)CO)CC3OC1CC(N2CCOC(OC)C2)C(O)C(C)O1 (stereo partly drawn)	inactive
Oc1ccc([C@H]2CNCc3c2ccc(O)c3O)cc1O	inactive
O=C1C=CC[C@@H]2[C@H]3CCCN4CCC[C@@H](CN12)[C@@H]34	inactive
CC(=C(CCOC(=O)C(C)C)SSC(CCOC(=O)C(C)C)=C(C)N(C=O)Cc1cnc(C)nc1N)N(C=O)Cc1cnc(C)nc1N	inactive
CC[n+]1c(-c2ccccc2)c2cc(N)ccc2c2ccc(N)cc21	inactive
O=c1c2ccccc2[se]n1-c1ccccc1	inactive
O=C(Nc1ccc(Br)cc1)c1cc(Br)cc(Br)c1O	inactive
S=C(SSC(=S)N1CCCCC1)N1CCCCC1	inactive
CC(C)N[C@@H]1CCn2c(=O)[nH]c3cccc(c32)[C@@H]1O	inactive
CC(C)[N+](C)(CCC(C(N)=O)(c1ccccc1)c1ccccc1)C(C)C	inactive
O=S(=O)(CC1CS1)c1ccc(Oc2ccccc2)cc1 (stereo not drawn)	inactive
CC(C)[C@H]1C(=O)N[C@H](CO)Cc2c[nH]c3cccc(c23)N1C	inactive
Cc1ccc([N+](=O)[O-])[c]2c1[O][Hg]2	inactive
CN1CC[C@@]2(C)c3cc(OC(=O)Nc4ccccc4)ccc3N(C)[C@@H]12	inactive
COP(=S)(OC)SCN1C(=O)c2ccccc2C1=O	inactive
CC(O)CN1CCN(CC(=O)[O-])CCN(CC(=O)[O-])CCN(CC(=O)[O-])CC1.[Gd+3] (stereo not drawn)	inactive
COC1(CS(=O)c2ccccc2)CCN(CCc2c[nH]c3ccc(F)cc23)CC1 (stereo not drawn)	inactive
CN1CC(=O)N2C(Cc3c([nH]c4ccccc34)[C@H]2c2ccc3c(c2)OCO3)C1=O (stereo partly drawn)	inactive
